Inconclusive results are not listed. Where a call stands in place of a potency, no number is given. A number with no mark means an inactive call. Calls of active or inactive are those of the source. Unless noted, calls come from the whole dose curve; as a rule, active = well fitted curve in the direction sought with a large enough effect in the repeat runs; inconclusive = weak or mixed curves; inactive = no such curve, though single readings can be large; an effect the other way counts as inactive or inconclusive.
Key:
[1] = qHTS assay to identify small molecule agonists of the peroxisome proliferator-activated receptor delta (PPARd) signaling pathway - cell viability counter screen (AID 743211); conditions: PPARd-bla HEK293H viability, CellTiter-Glo luminescence, 17 h; series mostly up to 62.6 µM; note: nearly all actives have a fitted effect of over 55% in size; note: potency is the fitted concentration of half-maximal effect
Procedure, shortened: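 In the same wells used for beta-lactamase reporter measurement, cytotoxicity is scored by CellTiter-Glo. HEK293H PPARd-bla cells receive compound for 17 h at 37C following a 5 h settling period.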

[2] = target: Peroxisome proliferator-activated receptor delta (Homo sapiens) (UniProt Q03181); experiment: qHTS assay to identify small molecule agonists of the peroxisome proliferator-activated receptor delta (PPARd) signaling pathway (AID 743212; calls by dose curve); conditions: HEK293H PPARd-UAS-bla, beta-lactamase FRET ratio, 17 h; series mostly up to 62.6 µM
Chain of Peroxisome proliferator-activated receptor delta (Homo sapiens) (Q03181 whole entry, looked up): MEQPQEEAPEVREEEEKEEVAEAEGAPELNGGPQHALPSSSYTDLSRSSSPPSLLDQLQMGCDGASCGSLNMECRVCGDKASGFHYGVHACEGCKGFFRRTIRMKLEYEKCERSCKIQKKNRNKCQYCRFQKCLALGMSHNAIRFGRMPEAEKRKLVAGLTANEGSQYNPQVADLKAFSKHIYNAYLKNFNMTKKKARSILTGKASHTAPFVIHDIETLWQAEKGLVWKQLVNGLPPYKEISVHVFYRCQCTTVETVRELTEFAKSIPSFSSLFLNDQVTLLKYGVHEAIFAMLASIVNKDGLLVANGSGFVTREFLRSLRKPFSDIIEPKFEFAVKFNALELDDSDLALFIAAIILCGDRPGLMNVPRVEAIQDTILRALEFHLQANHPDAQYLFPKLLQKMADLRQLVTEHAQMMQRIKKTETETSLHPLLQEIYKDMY
Procedure, shortened: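 Quantitative high-throughput agonist screen in a HEK293H beta-lactamase reporter line under UAS control. Compounds in DMSO, at 37 C. Fluorescence read after 2 h with FRET substrate at room temperature.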

[3] = target: Peroxisome proliferator-activated receptor delta (Homo sapiens) (UniProt Q03181); experiment: qHTS assay to identify small molecule antagonists of the peroxisome proliferator-activated receptor delta (PPARd) signaling pathway (AID 743215; active = well fitted inhibition curve with a large enough effect in the signal ratio in the repeat runs, not every such curve was filed as active; the % refers to the signal ratio; note: potency is the fitted concentration of half-maximal effect); conditions: HEK293H PPARd-UAS-bla, beta-lactamase FRET ratio, antagonist, 17 h; series mostly up to 62 µM
Procedure, shortened: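 Inhibition of L165041-driven (300 nM final) PPARd signaling is scored in HEK293H UAS-bla cells. Exposure lasts 17 h at 37 C; beta-lactamase activity is then read by FRET substrate fluorescence after 2 h at room temperature.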

[4] = target: Bile acid receptor (Homo sapiens) (UniProt Q96RI1); experiment: qHTS assay to identify small molecule antagonists of the farnesoid-X-receptor (FXR) signaling pathway (AID 743217; active = well fitted inhibition curve with a large enough effect in the signal ratio in the repeat runs, not every such curve was filed as active; the % refers to the signal ratio); conditions: HEK293T FXR-UAS-bla, beta-lactamase ratio, CDCA-stimulated, 16 h; series mostly up to 62.6 µM
Chain of Bile acid receptor (Homo sapiens) (Q96RI1 whole entry, looked up): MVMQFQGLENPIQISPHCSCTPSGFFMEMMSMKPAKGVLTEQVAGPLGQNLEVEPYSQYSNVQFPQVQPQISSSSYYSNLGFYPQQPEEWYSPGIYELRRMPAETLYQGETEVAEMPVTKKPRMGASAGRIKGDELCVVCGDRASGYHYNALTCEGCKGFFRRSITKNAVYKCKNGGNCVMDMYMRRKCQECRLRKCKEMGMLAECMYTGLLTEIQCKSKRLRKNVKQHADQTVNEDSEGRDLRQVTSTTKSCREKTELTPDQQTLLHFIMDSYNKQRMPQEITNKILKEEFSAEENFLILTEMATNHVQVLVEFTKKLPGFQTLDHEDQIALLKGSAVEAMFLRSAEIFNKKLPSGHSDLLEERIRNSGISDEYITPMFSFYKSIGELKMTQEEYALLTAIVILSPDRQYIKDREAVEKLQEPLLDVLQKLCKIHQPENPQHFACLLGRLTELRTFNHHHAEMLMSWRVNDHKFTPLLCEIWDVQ
Procedure, shortened: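 Antagonist mode against 50 uM (final) chenodeoxycholic acid stimulation in FXR-bla HEK 293T cells, 16 h at 37 °C. Inhibition detected as reduced beta-lactamase activity via LiveBLAzer B/G FRET fluorescence after 2 h at room temperature.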

[5] = qHTS assay to identify small molecule agonists of the farnesoid-X-receptor (FXR) signaling pathway - cell viability counter screen (AID 743218); conditions: FXR-bla HEK293T viability, CellTiter-Glo luminescence, 16 h; series mostly up to 62.6 µM; note: nearly all actives have a fitted effect of over 45% in size
Procedure, shortened: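 Cytotoxicity counter-screen run in parallel, same wells: FXR-UAS-bla HEK 293T cells dosed 16 h at 37 C, viability read by CellTiter-Glo luminescence after 30 min at room temperature.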

[6] = target: Bile acid receptor (Homo sapiens) (UniProt Q96RI1); experiment: qHTS assay to identify small molecule agonists of the farnesoid-X-receptor (FXR) signaling pathway (AID 743220; active = well fitted activation curve with a large enough effect in the signal ratio in the repeat runs, not every such curve was filed as active; the % refers to the signal ratio); conditions: HEK293T FXR-UAS-bla, beta-lactamase FRET ratio, 16 h; series mostly up to 62.6 µM
Procedure, shortened: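 Beta-lactamase reporter under UAS control in GeneBLAzer FXR HEK 293T cells (5000/well) measured with LiveBLAzer FRET substrate after 2 h at room temperature. Compound exposure lasted 16 h at 37C.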

[7] = qHTS assay to identify small molecule antagonists of the farnesoid-X-receptor (FXR) signaling pathway - cell viability counter screen (AID 743221; active = well fitted cell-killing curve with a large enough effect in the repeat runs, not every such curve was filed as active; note: nearly all actives have a fitted effect of over 50% in size; note: potency is the fitted concentration of half-maximal effect); conditions: FXR-bla HEK293T viability, CellTiter-Glo luminescence, 16 h; series mostly up to 62.6 µM
Procedure, shortened: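 Here viability was scored by luminescence after CellTiter-Glo addition to wells already read for beta-lactamase. Prior treatment: compound plus CDCA (50 uM final), 16 h, 37 C, HEK 293T FXR-bla cells.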

[8] = target: Vitamin D3 receptor (Homo sapiens) (UniProt P11473); experiment: qHTS assay to identify small molecule agonists of the vitamin D receptor (VDR) signaling pathway (AID 743222; calls by dose curve); conditions: HEK293T VDR-UAS-bla, beta-lactamase FRET ratio, 16 h; series mostly up to 63.5 µM
Chain of Vitamin D3 receptor (Homo sapiens) (P11473 whole entry, looked up): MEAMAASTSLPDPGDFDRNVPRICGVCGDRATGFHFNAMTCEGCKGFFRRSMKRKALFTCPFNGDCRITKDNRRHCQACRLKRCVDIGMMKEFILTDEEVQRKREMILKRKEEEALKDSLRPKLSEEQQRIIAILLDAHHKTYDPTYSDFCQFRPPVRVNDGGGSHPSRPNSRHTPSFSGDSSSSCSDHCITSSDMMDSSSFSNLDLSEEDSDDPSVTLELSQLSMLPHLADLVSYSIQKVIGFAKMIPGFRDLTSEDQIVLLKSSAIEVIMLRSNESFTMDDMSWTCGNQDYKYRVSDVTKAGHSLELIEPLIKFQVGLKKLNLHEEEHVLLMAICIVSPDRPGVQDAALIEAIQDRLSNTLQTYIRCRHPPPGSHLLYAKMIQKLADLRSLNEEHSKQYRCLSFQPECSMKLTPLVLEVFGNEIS
Procedure, shortened: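 Quantitative HTS agonist-mode screen: compounds in DMSO were pin-transferred onto VDR-bla cells and incubated 16 h at 37C, 5% CO2. Reporter activity was detected with LiveBLAzer B/G FRET substrate after 2 h at room temperature.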

[9] = qHTS assay to identify small molecule agonists of the vitamin D receptor (VDR) signaling pathway - cell viability counter screen (AID 743224); conditions: VDR-bla HEK293T viability, CellTiter-Glo luminescence, 16 h; series mostly up to 62.6 µM; note: nearly all actives have a fitted effect of over 50% in size; note: potency is the fitted concentration of half-maximal effect
Procedure, shortened: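 Viability is measured in the same wells as the VDR-bla reporter assay: after 16 h compound treatment and 2 h substrate loading, CellTiter-Glo is added and luminescence read 30 min later.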

[10] = qHTS assay to identify small molecule agonists of the NFkB signaling pathway (AID 1159509; active = well fitted curve in the direction sought with a large enough effect in the signal ratio in the repeat runs, not every such curve was filed as active; the % refers to the signal ratio); conditions: NFkB-bla ME-180 cells, beta-lactamase FRET ratio, 5 h; series mostly up to 61 µM
Procedure, shortened: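 After overnight attachment, reporter cells received test compounds, DMSO or positive controls and were incubated 5 hr at 37 C. FRET substrate was then added for 1.5 hr at room temperature before dual-emission fluorescence reading.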

[11] = qHTS assay to identify small molecule agonists of the endoplasmic reticulum stress response signaling pathway - cell viability counter screen (AID 1159517; calls by dose curve; note: nearly all actives have a fitted effect of over 50% in size; note: potency is the fitted concentration of half-maximal effect); conditions: ESRE-bla HeLa viability, CellTiter-Glo luminescence, 5 h; series mostly up to 61 µM
Procedure, shortened: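 Counter-screen wells were identical to the reporter wells. Cells were plated at 1,500 per well and dosed for 5 hr, then read for luminescence 30 min after CellTiter-Glo addition.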

[12] = qHTS assay to identify small molecule antagonists of the retinoid-related orphan receptor gamma (ROR-gamma) signaling pathway - cell viability counter screen (AID 1159520); conditions: Tet-on RORgamma CHO cells viability, ATP luminescence, 16 h; series mostly up to 92.4 µM; note: nearly all actives have a fitted effect of over 50% in size; note: potency is the fitted concentration of half-maximal effect
Procedure, shortened: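 Tet-on ROR gamma CHO cells were given compounds for 2 hr, then doxycycline hyclate at 1 uM final, and incubated 16 hr at 37 C. Viability was measured as ATP content by CellTiter-Glo luminescence.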

[13] = target: Nuclear receptor ROR-gamma (Homo sapiens) (UniProt P51449); experiment: qHTS assay to identify small molecule antagonists of the retinoid-related orphan receptor gamma (ROR-gamma) signaling pathway (AID 1159521; note: nearly all actives have a fitted effect of over 50% in size; note: potency is the fitted concentration of half-maximal effect); conditions: Tet-on RORgamma CHO cells, RORE-luciferase, 16 h; series mostly up to 92.4 µM
Procedure, shortened: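 Test compounds were applied to Tet-on RORγ CHO cells 2 h ahead of doxycycline hyclate (1 uM final). Luciferase reporter activity was quantified by luminescence after 16 h at 37 C and 5% CO2.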

[14] = qHTS assay to identify small molecule agonists of the AP-1 signaling pathway - cell viability counter screen (AID 1159525; calls by dose curve; note: nearly all actives have a fitted effect of over 55% in size; note: potency is the fitted concentration of half-maximal effect); conditions: ME-180 AP-1-bla cells viability, ATP luminescence, 5 h; series mostly up to 76.8 µM
Procedure, shortened: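 AP-1-bla ME-180 cells in Opti-MEM with 0.5% dialyzed FBS, compound exposure 5 h at 37 C in 15-point titration. Viability read in the same wells as ATP content by CellTiter-Glo luminescence, normalised to tetra-n-octylammonium bromide and DMSO controls.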

[15] = qHTS assay to identify small molecule agonists of the AP-1 signaling pathway (AID 1159526; calls by dose curve); conditions: ME-180 (cervical carcinoma) AP-1-bla reporter, beta-lactamase FRET ratio, 5 h; series mostly up to 76.8 µM
[16] = qHTS assay to identify small molecule antagonists of the peroxisome proliferator-activated receptor delta (PPARd) signaling pathway - cell viability counter screen (AID 743213); conditions: PPARd-bla HEK293H viability, CellTiter-Glo luminescence, 17 h; series mostly up to 62 µM; note: nearly all actives have a fitted effect of over 50% in size; note: potency is the fitted concentration of half-maximal effect
Procedure, shortened: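 Agonist-stimulated (L165041, 300 nM final) HEK293H PPARd UAS-bla cells are exposed to compounds for 17 h at 37 C, and ATP-based luminescence (CellTiter-Glo) from the same wells reports cytotoxicity.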

[17] = qHTS assay to identify small molecule agonists of the endoplasmic reticulum stress response signaling pathway (AID 1159516; active = well fitted activation curve with a large enough effect in the signal ratio in the repeat runs, not every such curve was filed as active; the % refers to the signal ratio); conditions: ESRE-bla HeLa, ER stress beta-lactamase reporter, 5 h; series mostly up to 61 µM
Procedure, shortened: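 Tox21 10K library screened in quantitative HTS format on ESRE-bla HeLa cells, a beta-lactamase reporter under ER stress response element control; 5 hr treatment, FRET read.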

[18] = target: Vitamin D3 receptor (Homo sapiens) (UniProt P11473); experiment: qHTS assay to identify small molecule antagonists of the vitamin D receptor (VDR) signaling pathway (AID 743223; active = well fitted inhibition curve with a large enough effect in the signal ratio in the repeat runs, not every such curve was filed as active; the % refers to the signal ratio; note: potency is the fitted concentration of half-maximal effect); conditions: VDR-UAS-bla HEK293T, beta-lactamase FRET ratio, 16 h; series mostly up to 61 µM
Procedure, shortened: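 Inhibition of agonist-driven VDR signalling is scored in VDR-bla cells: 3 nM final 1alpha,25-dihydroxyvitamin D3 plus compound, 16 h at 37C, then beta-lactamase detection by FRET substrate fluorescence after 2 h.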

[19] = qHTS assay to identify small molecule antagonists of the vitamin D receptor (VDR) signaling pathway - cell viability counter screen (AID 743225); conditions: VDR-bla HEK293T viability, CellTiter-Glo luminescence, 16 h; series mostly up to 61 µM; note: nearly all actives have a fitted effect of over 50% in size
Procedure, shortened: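 Compounds were pinned onto VDR-bla HEK 293T cells together with 1-alpha,25-dihydroxyvitamin D3 at 3 nM final. After 16 h at 37C and 5% CO2 plus the reporter readout, cell viability was measured by CellTiter-Glo luminescence (30 min, room temperature).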

[20] = qHTS assay to identify small molecule agonists of the NFkB signaling pathway - cell viability counter screen (AID 1159515; calls by dose curve; note: nearly all actives have a fitted effect of over 55% in size); conditions: NFkB-bla ME-180 viability, CellTiter-Glo luminescence, 5 h; series mostly up to 61 µM
Procedure, shortened: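 Multiplexed viability readout: after the 5 hr compound exposure and 1.5 hr FRET substrate step, CellTiter-Glo reagent went into the same NFkB-bla ME-180 wells; ATP luminescence was measured after 30 min at room temperature.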

Compound: CC1=C(Br)C(=O)C(Br)=C/C1=C(/c1ccccc1S(=O)(=O)O)c1cc(Br)c(O)c(Br)c1C
- Potency [1]: inactive
- Potency [2]: inactive
- Potency [3]: inactive
- Potency [4]: inactive
- Potency [5]: inactive
- Potency [6]: inactive
- Potency [7]: inactive
- Potency [8]: inactive
- Potency [9]: inactive
- Potency [10]: inactive
- Potency [11]: inactive
- Potency [12]: 16.5 µM (active)
- Potency [13]: 18.6 µM (active)
- Potency [14]: inactive
- Potency [15]: inactive

Compound: O=C1Cc2ccccc2N1c1c(Cl)cccc1Cl
- Potency [16]: inactive
- Potency [3]: inactive
- Potency [4]: inactive
- Potency [6]: inactive
- Potency [7]: inactive
- Potency [9]: inactive
- Potency [10]: inactive
- Potency [17]: inactive
- Potency [11]: inactive
- Potency [12]: inactive

Compound: C=Cc1ccc(S(=O)(=O)O)cc1
- Potency [1]: inactive
- Potency [3]: inactive
- Potency [18]: inactive
- Potency [19]: inactive
- Potency [10]: inactive
- Potency [17]: inactive
- Potency [12]: inactive
- Potency [13]: inactive

Compound: CCCCCCCCC(CCCCCC)C(=O)O (configuration not stated)
- Potency [16]: inactive
- Potency [6]: inactive
- Potency [8]: inactive
- Potency [18]: inactive
- Potency [17]: inactive
- Potency [11]: 54.9 µM (active)
- Potency [12]: inactive
- Potency [14]: 49 µM (active)

Compound: CN1C(=O)N(c2ccccc2Br)Cc2cnc(Nc3ccc4c(c3)OCC(CO)O4)nc21 (configuration not stated)
- Potency [1]: 1.1 µM (active)
- Potency [16]: 11 µM (active)
- Potency [5]: inactive
- Potency [8]: inactive
- Potency [18]: 13.8 µM (active)
- Potency [20]: inactive
- Potency [13]: 54.5 µM (active)
- Potency [14]: inactive

Compound: CC1=Nc2ccc3ccccc3c2C1(C)C
- Potency [1]: inactive
- Potency [5]: inactive
- Potency [9]: inactive
- Potency [19]: inactive
- Potency [20]: inactive
- Potency [11]: inactive
- Potency [12]: inactive

Compound: C[C@@H](O[C@H]1OCCN(Cc2n[nH]c(=O)[nH]2)[C@H]1c1ccc(F)cc1)c1cc(C(F)(F)F)cc(C(F)(F)F)c1
- Potency [1]: 26.6 µM (active)
- Potency [2]: inactive
- Potency [16]: 26.6 µM (active)
- Potency [3]: 29.8 µM (active)
- Potency [6]: inactive
- Potency [7]: 29.8 µM (active)
- Potency [9]: 23.7 µM (active)
- Potency [17]: inactive
- Potency [12]: 26.6 µM (active)

Compound: CN1C(=O)c2ccccc2C1=O
- Potency [20]: inactive
- Potency [12]: inactive
- Potency [13]: inactive
- Potency [15]: inactive

Compound: CC(C)C(O)(c1ccc(OC(F)(F)F)cc1)c1cncnc1 (configuration not stated)
- Potency [1]: inactive
- Potency [5]: inactive
- Potency [7]: inactive
- Potency [18]: inactive
- Potency [9]: inactive
- Potency [19]: inactive
- Potency [17]: inactive
- Potency [12]: inactive
- Potency [13]: inactive
- Potency [14]: inactive
- Potency [15]: inactive

Compound: O=C(Nc1cccc2c(=O)cc(-c3nn[nH]n3)oc12)c1ccc(OCCCCc2ccccc2)cc1
- Potency [2]: inactive
- Potency [3]: inactive
- Potency [7]: inactive
- Potency [20]: inactive
- Potency [11]: inactive
- Potency [12]: inactive

Compound: CCOC(=O)c1ccccc1C(=C1C=C(Br)C(=O)C(Br)=C1)c1cc(Br)c(O)c(Br)c1
- Potency [1]: inactive
- Potency [16]: inactive
- Potency [8]: inactive
- Potency [9]: inactive
- Potency [19]: inactive
- Potency [20]: inactive
- Potency [12]: 51.3 µM (active)
- Potency [13]: 22.9 µM (active)
- Potency [14]: inactive

Compound: CN1C(C(=O)Nc2ccccn2)=C(O)c2sccc2S1(=O)=O
- Potency [1]: inactive
- Potency [2]: inactive
- Potency [16]: inactive
- Potency [5]: inactive
- Potency [7]: inactive
- Potency [20]: inactive
- Potency [11]: inactive
- Potency [12]: inactive
- Potency [13]: inactive
- Potency [14]: inactive

Compound: CCOc1ccccc1O[C@H](c1ccccc1)[C@H]1CNCCO1
- Potency [1]: inactive
- Potency [2]: inactive
- Potency [3]: inactive
- Potency [5]: inactive
- Potency [6]: inactive
- Potency [7]: inactive
- Potency [9]: inactive
- Potency [19]: inactive
- Potency [20]: inactive
- Potency [11]: inactive
- Potency [12]: inactive
- Potency [13]: inactive

Source: PubChem BioAssay (Tox21)
